The source made the active and inactive calls. Rule for the calls: active = hit-call score of the fitted dose curve at least 0.9, where 1 is the maximum; inactive = score below 0.9.
Columns and labels:
Conditions in all cases: mRNA level, 48 h; actives raise or lower the signal
[1] = read-out: Cytochrome P450 (CYP24A1), CYP24A1 (gene 1591); assay: LTEA_HepaRG_CYP24A1: Life Technologies and Expression Analysis (LTEA) Assay for Cytochrome P450 (CYP24A1) using HepaRG (AID 2283478)
Outline: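 Differentiated HepaRG cells, pre-cultured 48 h, were exposed in duplicate for 48 h in serum-free induction medium to 8 half-log concentrations (top 100 uM, 0.5% DMSO). CYP24A1 mRNA was quantified by TaqMan qRT-PCR, normalized to ACTB/GAPDH/POLR2A, fitted bidirectionally versus DMSO.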

[2] = read-out: cysteine-aspartic acid protease (CASP8), CASP8 (gene 841); assay: LTEA_HepaRG_CASP8: Life Technologies and Expression Analysis (LTEA) Assay for cysteine-aspartic acid protease (CASP8) using HepaRG (AID 2283480)
Outline: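 HepaRG, 48 h exposure, duplicate wells; 8 conc, half-log from 100 uM, 0.5% DMSO. Serum-free induction medium. CASP8 mRNA by TaqMan qRT-PCR, norm. ACTB/GAPDH/POLR2A; gain/loss fitted vs DMSO.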

[3] = read-out: Cytochrome P450 (CYP2B6), CYP2B6 (gene 1555); assay: LTEA_HepaRG_CYP2B6: Life Technologies and Expression Analysis (LTEA) Assay for Cytochrome P450 (CYP2B6) using HepaRG (AID 2283481)
Outline: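 Differentiated HepaRG cells, serum-free induction medium, exposed 48 h in duplicate to 8-point half-log concentrations from 100 uM in 0.5% DMSO. CYP2B6 mRNA by qRT-PCR, normalized to ACTB, GAPDH, POLR2A; bidirectional fit versus DMSO.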

[4] = read-out: Cytochrome P450 2C19 (Homo sapiens) (UniProt P33261); assay: LTEA_HepaRG_CYP2C19: Life Technologies and Expression Analysis (LTEA) Assay for CYP2C19 using HepaRG (AID 2283482)
Outline: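 Differentiated human HepaRG cells were exposed for 48 h in serum-free induction medium to 8 concentrations (top 100 uM, half-log steps, 0.5% DMSO). CYP2C19 mRNA was measured by qRT-PCR, normalized to ACTB/GAPDH/POLR2A, and fitted bidirectionally against DMSO.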

[5] = read-out: CYP2C8 (gene 1558); assay: LTEA_HepaRG_CYP2C8: Life Technologies and Expression Analysis (LTEA) Assay for CYP2C8 using HepaRG (AID 2283483)
Outline: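 CYP2C8 mRNA induction or loss, by qRT-PCR normalized to ACTB/GAPDH/POLR2A, is read in HepaRG cells after 48 h treatment. Concentrations run from 100 uM down in half-log dilutions, with 0.5% DMSO as vehicle and baseline.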

[6] = read-out: CYP2C9 (gene 1559); assay: LTEA_HepaRG_CYP2C9: Life Technologies and Expression Analysis (LTEA) Assay for CYP2C9 using HepaRG (AID 2283484)
Outline: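 Cells plated 48 h, switched to serum-free induction medium, then treated in duplicate for 48 h at eight concentrations (max 100 uM, 0.5% DMSO). RNA then analysed by qRT-PCR for CYP2C9; curves fitted in both directions relative to DMSO.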

[7] = read-out: CYP2E1 (gene 1571); assay: LTEA_HepaRG_CYP2E1: Life Technologies and Expression Analysis (LTEA) Assay for CYP2E1 using HepaRG (AID 2283485)
Outline: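 Human liver line HepaRG, plated 48 h, then serum-free induction medium + chemical x 48 h; 8-pt CRC from 100 uM, half-log, 0.5% DMSO, n=2. Readout: CYP2E1 mRNA qRT-PCR vs ACTB/GAPDH/POLR2A; bidirectional fit vs DMSO.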

[8] = read-out: CYP4A11 (gene 1579); assay: LTEA_HepaRG_CYP4A11: Life Technologies and Expression Analysis (LTEA) Assay for CYP4A11 using HepaRG (AID 2283486)
Outline: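 Differentiated HepaRG cells, serum-free induction medium, exposed 48 h in duplicate to 8-point half-log series from 100 uM in 0.5% DMSO. CYP4A11 mRNA measured by qRT-PCR, normalized to ACTB, GAPDH, POLR2A; bidirectional fit versus DMSO.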

[9] = read-out: Cytochrome P450 3A4 (Homo sapiens) (UniProt P08684); assay: LTEA_HepaRG_CYP3A4: Life Technologies and Expression Analysis (LTEA) Assay for CYP3A4 using HepaRG (AID 2283487)
Outline: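 Differentiated HepaRG cells, plated 48 h, then dosed 48 h in serum-free induction medium with 0.5% DMSO, 8 half-log concentrations up to 100 uM, duplicate. CYP3A4 mRNA by qRT-PCR, normalized to ACTB/GAPDH/POLR2A; bidirectional fit versus DMSO.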

[10] = read-out: Cytochrome P450 (CYP1A2), CYP1A2 (gene 1544); assay: LTEA_HepaRG_CYP1A2: Life Technologies and Expression Analysis (LTEA) Assay for Cytochrome P450 (CYP1A2) using HepaRG (AID 2283479)
Outline: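 Differentiated human HepaRG cells in serum-free induction medium were exposed in duplicate for 48 h to 8-point half-log concentrations up to 100 uM in 0.5% DMSO. CYP1A2 mRNA measured by qRT-PCR, normalized to ACTB, GAPDH, POLR2A; bidirectional fit vs DMSO.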

Measured: AC50

Cytochrome P450 2C19 (Homo sapiens), sequence (P33261 whole entry, looked up): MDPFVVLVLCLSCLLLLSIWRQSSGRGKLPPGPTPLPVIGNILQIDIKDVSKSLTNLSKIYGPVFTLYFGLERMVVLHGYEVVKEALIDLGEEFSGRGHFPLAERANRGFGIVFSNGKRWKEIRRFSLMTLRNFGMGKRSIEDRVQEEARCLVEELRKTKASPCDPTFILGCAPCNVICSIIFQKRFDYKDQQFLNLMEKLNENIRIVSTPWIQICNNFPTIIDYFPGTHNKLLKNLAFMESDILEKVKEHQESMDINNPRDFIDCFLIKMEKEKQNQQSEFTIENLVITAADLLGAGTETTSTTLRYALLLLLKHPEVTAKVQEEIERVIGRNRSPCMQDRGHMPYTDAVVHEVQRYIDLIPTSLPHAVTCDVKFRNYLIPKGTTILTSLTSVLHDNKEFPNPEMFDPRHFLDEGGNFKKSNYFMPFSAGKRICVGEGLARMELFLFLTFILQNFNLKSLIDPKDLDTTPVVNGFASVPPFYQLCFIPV
Cytochrome P450 3A4 (Homo sapiens), sequence (P08684 whole entry, looked up): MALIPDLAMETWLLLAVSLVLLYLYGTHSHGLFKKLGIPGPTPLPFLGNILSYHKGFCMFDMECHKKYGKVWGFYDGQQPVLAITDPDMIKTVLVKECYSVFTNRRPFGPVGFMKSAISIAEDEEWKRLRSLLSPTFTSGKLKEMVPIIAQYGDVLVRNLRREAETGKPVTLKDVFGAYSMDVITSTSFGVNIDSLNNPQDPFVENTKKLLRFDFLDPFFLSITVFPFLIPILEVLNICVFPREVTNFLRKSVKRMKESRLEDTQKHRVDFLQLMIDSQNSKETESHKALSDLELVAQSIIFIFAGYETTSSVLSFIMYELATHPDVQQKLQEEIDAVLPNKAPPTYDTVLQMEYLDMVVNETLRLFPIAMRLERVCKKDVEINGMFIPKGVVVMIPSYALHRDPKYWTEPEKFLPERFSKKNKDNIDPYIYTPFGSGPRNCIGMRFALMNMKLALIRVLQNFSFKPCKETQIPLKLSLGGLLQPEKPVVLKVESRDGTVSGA

CCN(CC)CCNc1ccc(CNC=O)c2sc3ccc(OC)cc3c(=O)c12
active: [2] 50 µM | [3] 7.58 µM | [6] 16.8 µM | [7] 12.8 µM | [8] 26 µM | [9] 50 µM
inactive: [1] | [4] | [5]

CC(C)(C)c1cc(C(C)(C)C)c(O)c(C(C)(C)C)c1
active: [10] 5.21 µM | [3] 8.66 µM | [7] 17 µM | [9] 8.55 µM
not listed: [5]
inactive: all other assays above

CC#C[C@]1(O)CC[C@H]2[C@@H]3CCC4=CC(=O)CCC4=C3[C@@H](c3ccc(N(C)C)cc3)C[C@@]21C
active: [2] 27.6 µM | [3] 34 µM | [4] 33 µM | [6] 50 µM | [7] 19.6 µM | [8] 23.9 µM
inactive: [1]

CCC(=C(c1ccc(O)cc1)c1ccc(OCCN(C)C)cc1)c1ccccc1
active: [2] 75.9 µM | [3] 3.08 µM | [4] 91.4 µM | [8] 84.4 µM | [9] 2.51 µM
inactive: [1] | [6] | [7]

Cc1cc(C)c(O)c(C)c1
inactive: [1] | [2] | [8]
active: [3] 3.65 µM | [4] 9.18 µM | [6] 6.31 µM | [7] 13.4 µM | [9] 13.7 µM

CCC(C)(C)C1CCC(O)CC1 (stereo not given)
active: [3] 16 µM
not listed: [5] | [10]
inactive: all other assays above

O=c1c(-c2ccc(O)cc2)coc2cc(O)ccc12
not listed: [5] | [10]
inactive: all other assays above

COCC(C)OCC(C)O (stereo not given)
not listed: [10]
inactive: all other assays above

CCc1nn(C2CCCCC2)c2cc(C3(C#N)CCC(C(=O)O)CC3)ccc12 (stereo not given)
inactive: [1] | [2]
active: [3] 82.8 µM | [4] 63.3 µM | [5] 79.8 µM | [6] 63.4 µM | [7] 60.6 µM | [8] 50.6 µM | [9] 82.2 µM

CCCCCCCCC(=O)O
not listed: [5] | [10]
inactive: all other assays above

CCCOC(=O)c1ccc(O)cc1
inactive: [1] | [2] | [3] | [6] | [7] | [8]

COC(=O)CCCCC(=O)OC
not listed: [5] | [10]
inactive: all other assays above

CN(C)C=O
not listed: [5] | [10]
inactive: all other assays above

Cc1oc(-c2ccccc2)nc1CCOc1ccc(C[C@H](Nc2ccccc2C(=O)c2ccccc2)C(=O)O)cc1
active: [2] 32.1 µM | [3] 18.5 µM | [4] 23.3 µM | [6] 22.5 µM | [7] 17.1 µM | [8] 28.1 µM | [9] 12.7 µM
inactive: [1]

Cc1cc(CCN2CCN(c3nsc4ccccc34)CC2)cc2c1NC(=O)CC2(C)C
inactive: [1] | [2]
active: [3] 79.7 µM | [4] 88.4 µM | [6] 80.3 µM | [7] 66.2 µM | [8] 63.9 µM | [9] 92 µM

Oc1cc2ccccc2c2ccccc12
not listed: [10]
inactive: all other assays above

CC[C@H](c1ccc(O)cc1)[C@@H](CC)c1ccc(O)cc1
inactive: [2] | [6]
active: [1] 83.4 µM | [3] 79.4 µM | [4] 80.3 µM | [7] 87.9 µM | [8] 76.7 µM

CCCCC(CC)COC(=O)CCCCC(=O)OCc1ccccc1 (stereo not given)
not listed: [5] | [10]
inactive: all other assays above

CCCOc1sc(C(=O)N2CCC(c3cc(CN)ccc3F)CC2)c(C)c1Br
active: [3] 1.96 µM
not listed: [5] | [10]
inactive: all other assays above

CCCCCCCC(=O)O
not listed: [5] | [9] | [10]
inactive: all other assays above

Nc1cccc2c(N)cccc12
active: [3] 2.68 µM | [7] 50 µM | [8] 50 µM
not listed: [5] | [10]
inactive: all other assays above

CC(C)(C)c1ccc(O)c(C(C)(C)C)c1
active: [1] 0.01 µM | [9] 50 µM
not listed: [5] | [10]
inactive: all other assays above

CCCCCCCCCCCCCCCS(=O)(=O)Oc1ccccc1
active: [3] 3.1 µM | [4] 8.59 µM | [7] 14.1 µM | [9] 9.56 µM
inactive: [1] | [2] | [6] | [8]

COc1ccc([N+](=O)[O-])cc1N
active: [3] 20.7 µM
not listed: [5] | [10]
inactive: all other assays above

CN1CCN(c2ccccc2/C=C2\SCCN(c3ccc(Cl)c(Cl)c3)C2=O)CC1
inactive: [1] | [4] | [6] | [9]
active: [2] 93.4 µM | [3] 50 µM | [7] 12.8 µM | [8] 17.4 µM

CCCCOCCO
not listed: [10]
inactive: all other assays above

C=C(C)C(=O)OCCC(F)(F)C(F)(F)C(F)(F)C(F)(F)C(F)(F)C(F)(F)F
active: [3] 11.8 µM | [7] 20.1 µM
not listed: [5] | [10]
inactive: all other assays above

N#C[C@@H]1CC(F)(F)CN1C(=O)CNC1CC2CCC(C1)N2c1ncccn1 (stereo not given in full)
active: [3] 27.8 µM | [4] 69 µM | [9] 50 µM
not listed: [5] | [10]
inactive: all other assays above

CC(C)(C)c1cccc(C(C)(C)C)c1O
not listed: [8] | [10]
inactive: all other assays above

NC(=O)N1C(=O)C(C(=O)c2cc(Cl)cs2)c2cc(F)c(Cl)cc21 (stereo not given)
inactive: [1]
active: [2] 19.2 µM | [3] 16.3 µM | [4] 22.4 µM | [5] 50 µM | [6] 22.4 µM | [7] 13.2 µM | [9] 24.6 µM

CC(C)CCCCCCOC(=O)CCCCC(=O)OCCCCCCC(C)C
active: [3] 31.8 µM
not listed: [5] | [10]
inactive: all other assays above

c1ccc2c(c1)ccc1ccccc12
inactive: [1] | [2] | [8]
active: [3] 5.8 µM | [4] 15.4 µM | [6] 6.12 µM | [7] 10.1 µM | [9] 7.1 µM

CCCCCCCCOC(=O)CCCCCCCCC(=O)OCCCCCCCC
not listed: [5] | [10]
inactive: all other assays above
